The values that follow come from PubChem BioAssay (EPA / NIEHS).

Molecules are shown by their SMILES. The source holds several records for some structures; these can differ, active in one and inactive in another. The source made the active and inactive calls. Rule for the calls: active = hit-call score of the fitted dose curve at least 0.9, where 1 is the maximum; inactive = score below 0.9.

Read-out in experiment [1]: TIMP metallopeptidase inhibitor 2 (TIMP2), TIMP2 (gene 7077)
The experiment is described as follows: BSK_KF3CT_TIMP2: BioMAP Diversity Plus: KF3CT Assay for TIMP metallopeptidase inhibitor 2 (TIMP2) Biomarker Activity (AID 2283071). Particulars: primary human keratinocytes with fibroblasts; actives raise or lower the signal. An outline of the steps: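 TIMP-2 measured by ELISA at 24 h in human keratinocyte/fibroblast primary co-cultures exposed to chemicals. Both increases and decreases were fitted against DMSO. Parallel cultures were stained with SRB for total protein as an overt-cytotoxicity check.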

Read-out in experiment [2]: Transforming growth factor beta 1 (TGFb1), TGFB1 (gene 7040)
Kind of experiment: BSK_KF3CT_TGFb1: BioMAP Diversity Plus: KF3CT Assay for Transforming growth factor beta 1 (TGFb1) Biomarker Activity (AID 2283072). Particulars: primary human keratinocytes with fibroblasts; actives raise or lower the signal. The method in brief:
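ELISA quantifies TGF-b1 at 24 h post-dose in a primary human skin co-culture of keratinocytes and fibroblasts, with gain or loss judged against DMSO. Parallel SRB total-protein staining flags overt cytotoxicity.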

Read-out in experiment [3]: C-C motif chemokine 2 (Homo sapiens) (UniProt P13500)
Kind of experiment: BSK_KF3CT_MCP1: BioMAP Diversity Plus: KF3CT Assay for Monocyte Chemoattractant Protein 1 (MCP1/CCL2) Biomarker Activity (AID 2283073). Particulars: primary human keratinocytes with fibroblasts; actives raise or lower the signal. The method in brief: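 Human keratinocyte–foreskin fibroblast co-culture; MCP-1 measured by ELISA 24 h after dosing. Bidirectional fit vs DMSO; cytotoxicity tracked by SRB total protein in parallel cultures.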

Read-out in experiment [4]: Matrix Metallopeptidase 9 (MMP9), MMP9 (gene 4318)
The experiment is described as follows: BSK_KF3CT_MMP9: BioMAP Diversity Plus: KF3CT Assay for Matrix Metallopeptidase 9 (MMP9) Biomarker Activity (AID 2283074).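 For AC50: MMP9 protein level quantified by ELISA in the co-culture.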 Particulars: primary human keratinocytes with fibroblasts; actives raise or lower the signal. The method in brief:
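Values come from bidirectional fitting relative to DMSO of MMP-9 levels, which were measured by ELISA. Measurements were taken 24 h after chemical dosing of a keratinocyte and foreskin fibroblast co-culture.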

Read-out in experiment [5]: urokinase plasminogen activator (uPA), PLAU (gene 5328)
The experiment is described as follows: BSK_KF3CT_uPA: BioMAP Diversity Plus: KF3CT Assay for urokinase plasminogen activator (uPA) Biomarker Activity (AID 2283075). Particulars: primary human keratinocytes with fibroblasts; actives raise or lower the signal. An outline of the steps: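 Values derive from bidirectional fitting against DMSO controls. Keratinocyte/foreskin fibroblast co-cultures received chemical; 24 h later uPA was detected by ELISA, with SRB total-protein staining in parallel wells for overt cytotoxicity.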

Read-out in a further experiment: CD40, CD40 (gene 958)
The experiment is described as follows: BSK_LPS_CD40: BioMAP Diversity Plus: LPS Assay for CD40 Biomarker Activity (AID 2283076). Particulars: primary human HUVEC with PBMC; actives raise or lower the signal. An outline of the steps:
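HUVEC plus PBMC co-culture stimulated with LPS; CD40 quantified by ELISA 24 h after compound dosing. Fitting was bidirectional relative to DMSO. SRB staining of parallel cultures flagged overt cytotoxicity.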

Read-out in experiment [6]: E-selectin (Homo sapiens) (UniProt P16581)
Kind of experiment: BSK_LPS_Eselectin: BioMAP Diversity Plus: LPS Assay for Eselectin Biomarker Activity (AID 2283077). Particulars: primary human HUVEC with PBMC; actives raise or lower the signal. The method in brief:
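Human umbilical vein endothelial cells co-cultured with PBMC under LPS stimulation; cell-surface E-selectin measured by ELISA 24 h after dosing. Change in either direction versus DMSO, with SRB total-protein staining in parallel cultures for cytotoxicity.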

Read-out in experiment [7]: Interleukin-8 (IL8), CXCL8 (gene 3576)
The experiment is described as follows: BSK_LPS_IL8: BioMAP Diversity Plus: LPS Assay for Interleukin-8 (IL8) Biomarker Activity (AID 2283078). Particulars: primary human HUVEC with PBMC; actives raise or lower the signal. The method in brief: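 Human umbilical vein endothelial cells co-cultured with PBMC, LPS-stimulated, exposed to compound for 24 h. IL-8 quantified by ELISA; fitted in both directions against DMSO, with SRB total-protein staining of parallel cultures for cytotoxicity.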

Experiment [8] in a line: BSK_LPS_SRB: Viability Assessment in the BioMAP Diversity Plus: LPS Assay (AID 2283079).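 Note: total protein by sulforhodamine B absorbance as a cytotoxicity measure; measured one day after compound addition; fitted in both directions against DMSO so loss or gain of signal counts.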 Particulars: primary human HUVEC with PBMC. The method in brief: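 Co-culture of human umbilical vein endothelial cells and PBMC, read 24 h after dosing. Total protein by 0.1% SRB staining after 10% TCA fixation, absorbance at 560 nm; bidirectional fit against DMSO.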
Read-out in experiment [9]: Interleukin-1 alpha (IL1a), IL1A (gene 3552)
The experiment is described as follows: BSK_LPS_IL1a: BioMAP Diversity Plus: LPS Assay for Interleukin-1 alpha (IL1a) Biomarker Activity (AID 2283080). Particulars: primary human HUVEC with PBMC; actives raise or lower the signal. The method in brief: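 Human umbilical vein endothelial cells co-cultured with PBMC and stimulated with LPS; IL-1a measured by ELISA 24 h after dosing. Bidirectional fitting against DMSO; cytotoxicity checked by SRB staining in parallel cultures.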

Sequence of E-selectin (Homo sapiens) (P16581 whole entry, looked up): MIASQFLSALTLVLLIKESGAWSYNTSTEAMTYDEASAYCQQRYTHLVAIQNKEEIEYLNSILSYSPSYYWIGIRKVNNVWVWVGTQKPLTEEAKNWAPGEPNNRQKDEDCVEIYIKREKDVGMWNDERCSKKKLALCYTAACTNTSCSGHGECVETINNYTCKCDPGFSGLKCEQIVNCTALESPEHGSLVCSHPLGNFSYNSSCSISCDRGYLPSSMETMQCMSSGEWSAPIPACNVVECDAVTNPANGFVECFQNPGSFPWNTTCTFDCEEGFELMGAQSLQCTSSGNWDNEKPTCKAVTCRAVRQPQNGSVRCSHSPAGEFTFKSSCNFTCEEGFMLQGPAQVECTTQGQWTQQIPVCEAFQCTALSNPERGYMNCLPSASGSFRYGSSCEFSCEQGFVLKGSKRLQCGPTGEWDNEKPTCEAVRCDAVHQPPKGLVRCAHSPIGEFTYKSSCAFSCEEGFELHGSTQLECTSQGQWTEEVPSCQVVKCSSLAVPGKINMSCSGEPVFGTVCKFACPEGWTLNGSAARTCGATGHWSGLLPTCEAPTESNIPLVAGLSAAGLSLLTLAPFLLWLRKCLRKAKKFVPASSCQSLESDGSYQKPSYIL

As to `C=CC(Cl)CCl` (centres undefined), the concentration at half-maximal activity (AC50) in experiment [1] was 0.181 µM (active); in [2], 0.189 µM (active); in experiment [5], 0.0169 µM (active). For the same molecule, the outcome in [3] was “inactive”; in experiment [4], “inactive”; in the experiment with CD40, CD40 (gene 958) it was “inactive”; in [6] it was “inactive”; in [7] it was “inactive”; in [8], “inactive”. Besides, in experiment [9], the result was inactive.
Consider `Nc1ccc(N)cc1`, for which the outcome in experiment [1] is “inactive”; in experiment [2], “inactive”; in [3], “inactive”; in [4], “inactive”; in [5], “inactive”; in the experiment with CD40, CD40 (gene 958), “inactive”. Also, the result in [6], in [7], in experiment [8] and in experiment [9] was inactive.
With `CCN(CC)C(=O)C(Cl)=C(C)OP(=O)(OC)OC`, the outcome in [1] is “inactive”; in experiment [2] it was “inactive”; in [3], “inactive”; in experiment [4], “inactive”; in [5], “inactive”; with CD40, CD40 (gene 958), “inactive”. Moreover, the outcome in experiment [6], in experiment [7], in experiment [8] and in experiment [9] was inactive.
As for `Cc1ccc(OP(=O)(Oc2ccc(C)cc2C)Oc2ccc(C)cc2C)c(C)c1`, the outcome in [1], in experiment [2], in experiment [3], in experiment [6], in experiment [7] and in experiment [8] was inactive. Further, the AC50 is 8.84 µM (active) in experiment [4]; 20 µM (active) in experiment [5]; 6.48 µM (active) with CD40, CD40 (gene 958); 5.81 µM (active) in [9].
Turning to `CC1(C)[C@H](C(=O)O[C@H](C#N)c2cccc(Oc3ccccc3)c2)[C@@H]1/C=C(\Cl)C(F)(F)F`, the concentration at half-maximal activity (AC50) in experiment [1] is 0.525 µM (active); in experiment [4], 0.357 µM (active); in experiment [5], 0.12 µM (active); in experiment [7], 0.0495 µM (active); in [9], 21.3 µM (active). Further, the outcome was “inactive” in experiment [1]; “inactive” in experiment [2]; “inactive” in experiment [3]; “inactive” in experiment [5]; “inactive” in the experiment with CD40, CD40 (gene 958); “inactive” in [6]. Moreover, the result in [7], in experiment [8] and in [9] was inactive.
In the case of `Oc1c(Cl)cc(Cl)cc1Cl`, the outcome was “inactive” in experiment [1]; “inactive” in [2]; “inactive” in experiment [3]; “inactive” in experiment [4]; “inactive” in experiment [5]; “inactive” with CD40, CD40 (gene 958). Also, the result in [6], in [7], in experiment [8] and in [9] was inactive.
Turning to `CCOC(=O)CC(=O)CCl`, the result in experiment [1], in experiment [2], in experiment [3], in experiment [4], in experiment [5] and in experiment [6] was inactive. Also, in [8], the result was inactive. Moreover, the concentration at half-maximal activity (AC50) with CD40, CD40 (gene 958) is 20 µM (active); in [7], 31.9 µM (active); in [9] it was 31.1 µM (active).
`OC(Cc1ccccc1Cl)(Cn1cncn1)C1(Cl)CC1` (centres undefined): the outcome in [1] is “inactive”; in experiment [2] it was “inactive”; in [3], “inactive”; in [4] it was “inactive”; in [5] it was “inactive”; in the experiment with CD40, CD40 (gene 958), “inactive”. Also, the result in experiment [6], in [7], in experiment [8] and in experiment [9] was inactive.
Take `c1ccc(-c2cccc(-c3ccccc3)c2)cc1`: the outcome in experiment [1], in experiment [2], in experiment [3] and in experiment [5] was inactive. Also, the AC50 in experiment [4] is 8.97 µM (active); with CD40, CD40 (gene 958), 25.4 µM (active); in experiment [6], 29.7 µM (active); in experiment [7] it was 29.9 µM (active); in [8], 23.9 µM (active); in [9], 20 µM (active).
As to `CCOP(=O)(OCC)SCCSCC`, the outcome is “inactive” in [1]; “inactive” in experiment [2]; “inactive” in [3]; “inactive” in [4]; “inactive” in experiment [5]; “inactive” with CD40, CD40 (gene 958). In addition, the outcome in experiment [6], in [7], in experiment [8] and in experiment [9] was inactive.
